The source of these data is PubChem BioAssay AID778 (Sanford-Burnham Center for Chemical Genomics, 2007).

Hit rate of the full screen: of about 96,000 compounds, about 20,000 (21%) were called active. Only a sample is shown. Values without a mark were called inactive.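 How the source made its calls: active means CYP2C19 inhibition above a set limit at 5 µM in the primary screen (cut at about 50% in these data); inactive means the rest.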

The assay deals with Cytochrome P450 2C19 (Homo sapiens) (UniProt P33261). Put plainly: blockers of cytochrome P450 2C19 activity – biochemical, luminescence, ADME assay, primary screen (AID 778).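 Further: plate controls were negative control wells for no effect and 2.5 mM tranylcypromine positive control for full effect.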 Particulars: CYP2C19 Supersomes, luciferin-H EGE luminescence, 30 min; at 5 µM; stronger effect = higher value.
Sequence of Cytochrome P450 2C19 (Homo sapiens) (P33261 whole entry, looked up): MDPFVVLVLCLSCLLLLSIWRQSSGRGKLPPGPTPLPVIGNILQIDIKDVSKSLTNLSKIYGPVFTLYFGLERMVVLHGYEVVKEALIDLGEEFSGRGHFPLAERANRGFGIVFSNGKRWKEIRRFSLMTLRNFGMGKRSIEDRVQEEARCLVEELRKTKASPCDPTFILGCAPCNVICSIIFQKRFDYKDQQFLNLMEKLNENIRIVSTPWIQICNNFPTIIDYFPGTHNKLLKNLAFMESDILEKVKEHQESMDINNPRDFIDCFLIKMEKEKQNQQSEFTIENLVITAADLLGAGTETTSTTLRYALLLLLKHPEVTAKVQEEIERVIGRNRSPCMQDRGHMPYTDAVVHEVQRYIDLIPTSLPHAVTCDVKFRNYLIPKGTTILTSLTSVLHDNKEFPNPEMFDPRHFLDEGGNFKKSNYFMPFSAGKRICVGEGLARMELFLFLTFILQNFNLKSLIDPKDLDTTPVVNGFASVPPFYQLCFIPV
As usually defined, the inhibition is the drop in the measured response relative to a control, in per cent. Consider `c1n[nH]c(NCc2ccc3c(c2)OCO3)n1`, for which the inhibition was -7.6%.
Turning to `COc1c(C)cccc1C(=O)Nc1cc(Cl)ccc1N1CCOCC1`, the inhibition is 20.6%.
As for `COC(=O)C1C(=O)CC(C)(O)C(C(=O)OC)C1c1ccc2c(c1)OCO2` (stereo not drawn), the inhibition is 29.1%.
In the case of `CCCCn1c(=S)[nH]c2cc(S(=O)(=O)N3CCCCC3)ccc21`, the inhibition is 25.4%.
For `COc1ccccc1N1CCN(C(=O)CN(Cc2ccc(Cl)cc2)S(C)(=O)=O)CC1`, the inhibition is 34%.
As for `O=C(CC(O)(C(F)(F)F)C(F)(F)F)Nc1ccc(Cl)c(Cl)c1`, the inhibition is 77% (active).
As to `CC1(C)Cc2ccccc2-c2nnc(-c3cccc(O)c3)n21`, the inhibition is -16.2%.
For `O=C(O)Cc1ccc(NC(=O)c2cccs2)cc1`, the inhibition is 1.3%.
As for `N#Cc1cccc(CSc2nnc(CCCO)n2-c2ccccc2)c1`, the inhibition is 8.4%.
`Cc1ccc(O)c(NC(=O)COc2cc(C)ccc2C)c1`: the inhibition is -2.7%.
In the case of `CCOc1ccccc1C(=O)NCCCn1ccnc1`, the inhibition was 93.4% (active).
Consider `COc1ccccc1OCCOc1ccc(/C=N/n2cnnc2)cc1`, for which the inhibition is 38.5%.
Regarding `Cc1ccc(/C=N/NC(=O)c2sccc2OCc2ccc(F)cc2)cc1`, the inhibition is -8.9%.
With `CCOc1ccc2[nH]c(=O)c(CN(CCCO)C(C)=O)cc2c1`, the inhibition was -11.4%.
The value for `COc1ccccc1N1CC(C(=O)Nc2ccc(S(=O)(=O)N3CCOCC3)cc2)CC1=O` (stereo not drawn) was -1.1%; that for `Cc1ccc(N(Cc2ccc(C(=O)Nc3ccccc3C(=O)NCc3ccco3)cc2)S(C)(=O)=O)cc1C` was 87.7% (active); that for `CC(C)C(=O)Nc1nnc(Sc2ccc(N(C)C)cc2)s1` was 47.8%.
Regarding `COc1ccc(-c2c(C(C)=O)c(C)nc3sc4c(=O)n(-c5ccc(C)cc5)nnc4c23)cc1`, the inhibition was 21.7%.
The value for `CCOC(=O)c1ccc(NC(=O)CS(=O)(=O)c2cn(CC)c3ccccc23)cc1` was 20.6%; that for `O=C(CN1CCN(S(=O)(=O)c2ccc3ccccc3c2)CC1)NC(=O)NC1CCCCC1` was 73.3% (active); that for `Cc1ccccc1C(=O)N1CCC(C(=O)Nc2ccc(S(=O)(=O)N(C)C(C)C)cc2)CC1` was 25.1%.
For `CO/N=C/c1ccc(N2CCN(C(=O)c3cccc(Cl)c3)CC2)c([N+](=O)[O-])c1`, the inhibition was 33.8%.
The result for `COc1ccc2c(c1)CCc1c(C(=O)N3CCc4ccccc4C3)noc1-2` reads 74.1% (active).
The value for `Cc1ccc(S(=O)(=O)NCCN2CCOCC2)cc1C` was 24.8%; that for `Nc1cc(OC(=O)c2ccccc2Br)nn1S(=O)(=O)c1ccccc1` was 12.4%; that for `CCOc1cc2[nH]c(=S)n(Cc3ccc(C(=O)NCCOC)cc3)c(=O)c2cc1OCC` was -10.8%.
Turning to `CCn1c2ccccc2c2cc(NC(=S)N3CCOCC3)ccc21`, the inhibition is 11.1%.
As for `Cn1cccc1Cc1nnc(SCC(=O)NCc2ccc3c(c2)OCO3)n1CCc1ccccc1`, the inhibition was 88.3% (active).
In the case of `CCCOc1ccc(NC(=O)C2CCCNC2=O)cc1` (stereo not drawn), the inhibition was 3.9%.
For the compound `c1ccc(CC2CCN(c3nc4ccccc4n4cnnc34)CC2)cc1`, the inhibition is -7.7%.
On to `CCOC(=O)C1CCN(C(=O)C2CCN(S(=O)(=O)N3CCCC3)CC2)CC1`, for which the inhibition was 10.9%.
With `N/C(=N\OC(=O)CCC1CCCCC1)c1ccccn1`, the inhibition is 5.1%.
For `CC(C)NS(=O)(=O)c1ccc(NC(=O)C2CCCCC2)cc1`, the inhibition was 13.3%.
As for `O=S(=O)(NCc1cccnc1)c1ccc(Br)s1`, the inhibition is 60.4% (active).
As for `Cc1ccc(N2C(=O)C3C(c4ccccc4)(C2=O)C3(c2ccccc2)c2ccccc2)cc1` (stereo not drawn), the inhibition was 8.1%.
Take `Cc1ccccc1CN1CCN(C(=O)c2cccc(F)c2)CC1`: the inhibition was 98.4% (active).
Take `CCn1c(-c2ccoc2C)n[nH]c1=S`: the inhibition was 1.3%.
The result for `CCS(=O)(=O)N1CCC(C(=O)N2CCN(c3ccccc3)CC2)CC1` reads -1%; that for `c1nc(COc2nsnc2N2CCOCC2)cs1`, 53.5% (active).
The result for `COc1ccc(C(=O)N(CCN2CCOCC2)CC(=O)NC2CCCC2)cc1OC` reads -7.2%.
In the case of `C=CCn1c(=O)c2ccccc2n2c(SCC(=O)N3CCCc4ccccc43)nnc12`, the inhibition was 36.5%.
For `Cn1cc([N+](=O)[O-])c(C(=O)Nc2ccc3c(c2)OCCO3)n1`, the inhibition is 43.6%.
The result for `CCCC1C(c2ccccc2)C(C#N)(C#N)C2(C#N)CC1(N)NC2=O` (stereo not drawn) reads 5%; that for `Cc1cc2ccccc2n1CCNC(=O)COc1ccc2ccccc2c1`, 14.5%.
Turning to `O=C(NCCSc1ccccc1)c1ccco1`, the inhibition was 21.8%.
On to `CC(NC(=O)c1ccc(Cl)cc1)C(=O)N1CCCCC1` (stereo not drawn), for which the inhibition is 77.5% (active).
Turning to `O=C(Nc1ccc(Br)cc1)C1CCC(=O)N1Cc1ccccc1Cl` (stereo not drawn), the inhibition was 96.4% (active).
Regarding `CCNc1nc(N)nc(-c2cc(Cl)ccc2OC)n1`, the inhibition was 24.4%.
In the case of `COC(=O)Cn1nc(-c2ccccc2)c2cc(Cl)ccc21`, the inhibition is 21.2%.
For the compound `Cc1ccc(C(=O)Nc2ccc3c(c2)OCO3)cc1S(=O)(=O)N1CCCCC1`, the inhibition is 92.3% (active).
Regarding `COC(=O)Cc1nc2ccccc2[nH]1`, the inhibition is 3%.
Regarding `O=C(Nc1ccc(S(=O)(=O)N2CCc3ccccc3C2)cc1)c1ccccc1`, the inhibition is 0.3%.
Consider `Cc1cc(C)n(-c2cc(Oc3ccccc3)ncn2)n1`, for which the inhibition is 15.9%.
For `C=CCOc1c2ccc(C(=O)N(CC)c3ccc(OC)cc3)cc2nn1C`, the inhibition was 44.1%.
On to `COc1ccc(C(=O)NNC(=O)c2cnccn2)cc1[N+](=O)[O-]`, for which the inhibition was 11.1%.
With `COc1ccc(C(C)=O)cc1CN1C(=O)NC2(CCCCC2C)C1=O` (stereo not drawn), the inhibition is 33.8%.
For the compound `COC(=O)C(C)N(C#N)c1nc(C)nc(C)n1` (stereo not drawn), the inhibition was 15.2%.
In the case of `O=C(O)c1ccccc1NC(=S)NC(NC(=O)c1ccccc1[N+](=O)[O-])C(Cl)(Cl)Cl` (stereo not drawn), the inhibition is 2%.
With `O=c1cc(Cn2nnc(-c3ccc(Cl)cc3)n2)nc2sccn12`, the inhibition is 65.5% (active).
Regarding `COCc1cc(C)nc2sc(C(=O)NC3CCCCC3)c(N)c12`, the inhibition is -2.5%.
With `CNC(=O)CSc1nnc(CCc2ccccc2)n1-c1ccccc1`, the inhibition is -8.1%.
With `COc1ccc(N2CCN(C(=O)CNC(=O)c3ccc(C(C)(C)C)cc3)CC2)cc1`, the inhibition was 3.3%.
As to `CCSC1=C(C#N)C(=O)n2c1cc1c2CCCC1`, the inhibition was 10.1%.
